Screening results deposited in PubChem BioAssay by several laboratories.
Sampled rows, rich in hits. Any-hit rate of the full collection: about 22%.
Measles CPE: compounds protecting cells from measles virus cytopathic effect, primary screen, measles RdRp inhibitor project, single point, MLSMR library, absorbance. Measles virus-infected cells, CPE protection. actives 1.5% (n = 140,000). protection (pct of control), % at 4 µM. AID 841, 2007; in the data active = protection mostly above about 24%, no sharp cut-off; inactive = mostly below about 26%
CYP2C19 activ: human CYP2C19 activators, primary screen, biochemical, luminescence; recombinant CYP2C19, luciferin-H EGE luminescence; hits give high values; 0 = fully inhibited enzyme, 1 = untreated enzyme; activation factor at 5 µM; AID 1025, 2008; Cytochrome P450 2C19 (Homo sapiens), P33261; 96,000 tested, under 10 active;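 active = activation factor of at least 2 at 5 µM in the primary screen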
CYP2C9 activ: human CYP2C9 activators, primary screen, biochemical, luminescence | Cytochrome P450 2C9 (Homo sapiens), P11712 | recombinant CYP2C9, luciferin-H conversion; hits give high values; factor 1 = untreated enzyme, 0 = blocked | activation factor at 5 µM | actives 1.4% (n = 96,000);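 active = activation factor of 2 or more for CYP2C9 at a 5 µM dose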
Target sequence (P11712 whole entry, looked up): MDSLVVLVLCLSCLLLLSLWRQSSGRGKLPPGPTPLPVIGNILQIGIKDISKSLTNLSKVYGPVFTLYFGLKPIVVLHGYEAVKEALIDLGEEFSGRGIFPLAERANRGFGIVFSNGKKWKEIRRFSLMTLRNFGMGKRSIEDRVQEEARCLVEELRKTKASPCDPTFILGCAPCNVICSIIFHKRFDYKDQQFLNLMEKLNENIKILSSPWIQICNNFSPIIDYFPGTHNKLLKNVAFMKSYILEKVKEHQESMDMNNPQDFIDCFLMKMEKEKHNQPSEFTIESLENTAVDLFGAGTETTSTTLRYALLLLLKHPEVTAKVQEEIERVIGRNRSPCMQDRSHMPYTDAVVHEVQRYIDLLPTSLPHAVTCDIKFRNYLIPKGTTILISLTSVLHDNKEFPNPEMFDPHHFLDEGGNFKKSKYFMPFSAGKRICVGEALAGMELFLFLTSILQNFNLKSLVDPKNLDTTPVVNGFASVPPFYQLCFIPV
CYP2C19 inh: blockers of cytochrome P450 2C19 activity – biochemical, luminescence, ADME assay, primary screen. P33261. CYP2C19 Supersomes, luciferin-H EGE luminescence, 30 min. inhibition, % at 5 µM. actives 21% (n = 96,000);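 active = CYP2C19 inhibition above a set limit at 5 µM in the primary screen, cut at about 50% in these data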
CYP2C9 inh: blockers of cytochrome P450 2C9 activity – biochemical, luminescence, ADME assay, primary screen; P11712; CYP2C9 Supersomes, luciferin-H conversion; inhibition, % at 5 µM; actives 20% (n = 96,000); AID 777, 2007;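 active = blocking of liver enzyme CYP2C9 beyond about 50% at 5 µM, limit read from the data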
Large screens that a line does not name were inactive.

Oc1ccc(C=Nc2ccccc2-c2nc3ccccc3[nH]2)c(O)c1	none (no result: CYP2C19 activ, CYP2C9 activ, CYP2C19 inh, CYP2C9 inh)
CCOc1ccc(NC2=NCC(=O)N2CCc2ccccc2)cc1	CYP2C19 inh 67
CCOC(=O)/C(C#N)=C1/C=CN(C)C(C)=N1	Measles CPE 29
COC(=O)c1c(C)oc2ccc(N(C(=O)c3ccncc3)S(=O)(=O)c3ccccc3)cc12	CYP2C19 inh 91.2, CYP2C9 inh 76.9
COc1ccc(OCCC(=O)Nc2cc(C)on2)cc1	CYP2C19 inh 63
COc1ccc(-c2nnc3ccc(SCC(=O)N4CCCCC4)nn23)cc1OC	none
O=C(NCCC1=CCCCC1)C(=O)c1c[nH]c2ccccc12	none (no result: CYP2C19 activ, CYP2C9 activ, CYP2C19 inh, CYP2C9 inh)
CC1=C(C(=O)OC(C)C)C(c2cccs2)N2C(=O)C(C)SC2=N1 (centres undefined)	CYP2C19 inh 65
Cc1c(C(=O)NCC2CCCO2)oc2ccc(S(=O)(=O)N3CC(C)CC(C)C3)cc12 (centres undefined)	CYP2C9 inh 58.9
COc1ccc(OC)c(C(c2nnnn2C2CCCC2)N2CCN(c3ccc(F)cc3)CC2)c1 (centres undefined)	CYP2C19 inh 81, CYP2C9 inh 63
O=C(O)CS(=O)(=O)CC(=O)O	none
COc1ccccc1C(=O)NCCCNc1ccc([N+](=O)[O-])cc1	Measles CPE 27 (no result: CYP2C19 activ, CYP2C9 activ, CYP2C19 inh, CYP2C9 inh)
Cn1c(=O)c(C(=O)CCl)c(N)n(CC2CC2)c1=O	none (no result: CYP2C19 activ, CYP2C9 activ, CYP2C19 inh, CYP2C9 inh)
COc1ccc(N2CCN(C(=O)c3ccc(NS(=O)(=O)c4ccc(F)cc4)cc3)CC2)cc1	CYP2C9 inh 91
Cc1cnc(C(=O)OCC(=O)Nc2cccc(Cl)c2)cn1	none
CCCC(=O)Nc1ccccc1NC(=O)CN(C)S(=O)(=O)c1ccccc1	CYP2C9 inh 58.4
COC(=O)c1nnn(CC(=O)Nc2ccc(C)c(F)c2)c1C(=O)OC	none
COc1ccc(C(C)=O)cc1CN1C(=O)C(C)N(c2ccc(C)cc2)C1=O (centres undefined)	CYP2C19 inh 82, CYP2C9 inh 84
CCOc1ccccc1N1CCN(C/C=C/c2ccc(N(C)C)cc2)CC1	none
CCOc1ccc(C(=O)Nc2cccc([N+](=O)[O-])c2)cc1Br	none (no result: CYP2C19 activ, CYP2C9 activ, CYP2C19 inh, CYP2C9 inh)
Cc1ccc(C)c(N(CC(=O)NC2CCCC2)C(=O)c2cc3cc4cc(C)ccc4nc3s2)c1	none
CCCn1c(O)c2ccc(C(=O)N=NC(=O)c3cccnc3)cc2c1O	none
Cc1ccnc(NS(=O)(=O)c2ccccc2)n1	none
CCCc1nc(SCC(=O)N2CCC(Cc3ccccc3)CC2)c2c(=O)n(C)c(=O)n(C)c2n1	CYP2C19 inh 66, CYP2C9 inh 95
Cc1cc(C)nc(NS(=O)(=O)c2ccc(N/C=C\C(=O)c3ccc(Cl)cc3)cc2)n1	none
CCOc1cc(CNc2ccc3cn[nH]c3c2)ccc1OC	CYP2C19 inh 88, CYP2C9 inh 75
O=C(CN1CCC(n2nnc3cc(F)ccc32)CC1)N1CCCc2ccccc21	CYP2C19 inh 66
COc1cc(C2CC(=O)N(CC(=O)NCc3ccco3)c3ccccc3S2)cc(OC)c1OC (centres undefined)	CYP2C19 inh 65, CYP2C9 inh 71
O=C(Cc1coc2ccc3ccccc3c12)N1CCN(c2ncccn2)CC1	CYP2C19 inh 60.7, CYP2C9 inh 55.1
CC1=CC(C)(C)Nc2ccc(OC(=O)c3ccco3)cc21	CYP2C19 inh 78.0
Cc1cccc2cc(CN(CC3CCCO3)C(=O)c3ccncc3)c(=O)[nH]c12 (centres undefined)	CYP2C19 inh 89, CYP2C9 inh 83
CC(C)c1cc(C(N)=O)c(NC(=O)C2CCC2)s1	CYP2C19 inh 57, CYP2C9 inh 55
CC(Oc1ccc(Cl)cc1Cl)C(=O)Nc1ncccn1 (centres undefined)	CYP2C19 inh 69
COc1ccc(CNC(=O)C(c2ccc(C)cc2)N(Cc2cccs2)C(=O)c2ccc3c(c2)OCCO3)cc1 (centres undefined)	CYP2C19 inh 66
Cc1ccc(NC(=O)Cc2nnc(SCC(=O)Nc3ccccc3)n2C)cc1	none (no result: CYP2C19 activ, CYP2C9 activ, CYP2C19 inh, CYP2C9 inh)
CCOC(=O)C1=C(C)Nc2ncnn2C1c1cc(Br)ccc1F (centres undefined)	none
CCOC(=O)c1cccc(NC(=O)CSc2nnc(-c3cccnc3)n2CC)c1	CYP2C19 inh 53, CYP2C9 inh 64
CC(c1cccnc1)N(CCN(C)C)C(=O)Nc1ccc(Cl)cc1 (centres undefined)	none
COc1cc(CNc2ccccc2SC)cc(OC)c1OC	CYP2C19 inh 95, CYP2C9 inh 89
O=C(CSCc1c(Cl)cccc1Cl)Nc1ccccc1-c1ccccc1	none (no result: CYP2C19 activ, CYP2C9 activ, CYP2C19 inh, CYP2C9 inh)
CCc1ccc2[nH]c(=O)c(CN(CCCN3CCOCC3)C(=O)Nc3ccc(F)cc3)cc2c1	CYP2C19 inh 55
O=S1(=O)C[C@H]2NC(=S)N(c3ccccc3)[C@H]2C1	none (no result: CYP2C19 activ, CYP2C9 activ, CYP2C19 inh, CYP2C9 inh)
COc1ccc(N2CC(C(=O)Nc3nnc(SCc4ccccn4)s3)CC2=O)cc1 (centres undefined)	none (no result: CYP2C19 activ, CYP2C9 activ, CYP2C19 inh, CYP2C9 inh)
O=C(Cc1cccs1)N1CCN(c2ccccn2)CC1	CYP2C19 inh 52
COc1ccc(S(=O)(=O)N2CCN(C3Cc4ccccc4C3)CC2)cc1	none (no result: CYP2C19 activ, CYP2C9 activ, CYP2C19 inh, CYP2C9 inh)
Cc1ccsc1CN1CCN(c2ccccn2)CC1	CYP2C19 inh 93, CYP2C9 inh 70
COC(=O)CN(c1ccc(OC)cc1)S(=O)(=O)c1ccc(OC)c(OC)c1	CYP2C19 inh 94
COc1ccccc1C(CNC(=O)c1ccc(S(=O)(=O)NCc2ccco2)cc1)N(C)C (centres undefined)	none (no result: CYP2C19 activ, CYP2C9 activ, CYP2C19 inh, CYP2C9 inh)
CC(=O)Nc1cc(S(=O)(=O)Nc2ccc(C)cc2)c(C)cc1C	none
COC(=O)c1ccc(NC2=CC(=O)CC(C)(C)C2)cc1	CYP2C9 inh 50.8
O=[N+]([O-])c1cc2c(c(CSc3nnc(Nc4ccccc4)s3)c1)OCOC2	none
N#CC1=C(SCC(=O)Nc2ccccc2)NC(=O)CC1c1ccco1 (centres undefined)	none (no result: CYP2C19 activ, CYP2C9 activ, CYP2C19 inh, CYP2C9 inh)
CCn1c(COc2cccc(OC)c2)nnc1SCC(=O)Nc1cccc(OC)c1	CYP2C19 inh 82, CYP2C9 inh 64
CCN(CC)S(=O)(=O)c1ccc2oc(C(=O)NCCCN3CCOCC3)c(C)c2c1	none
O=C(Cn1c(=O)c2sccc2n(Cc2cccc([N+](=O)[O-])c2)c1=O)NCCc1ccccc1	none (no result: CYP2C19 activ, CYP2C9 activ, CYP2C19 inh, CYP2C9 inh)
c1ccc(-n2nnc3cnccc32)cc1	none
Cc1ccccc1NC(C)C(=O)N/N=C/c1ccccc1OCc1cccc(Br)c1 (centres undefined)	CYP2C9 inh 76
CNC(=O)CSc1nnc(SCCC(=O)O)s1	none (no result: CYP2C19 activ, CYP2C9 activ, CYP2C19 inh, CYP2C9 inh)
Cc1nc(Cl)c(C(=O)NC(=O)NCc2ccccc2)c(C)c1Cl	none (no result: CYP2C19 activ, CYP2C9 activ, CYP2C19 inh, CYP2C9 inh)
CC(C(=O)OCC(=O)c1cccc([N+](=O)[O-])c1)N1C(=O)C2C3CCC(C3)C2C1=O (centres undefined)	none (no result: CYP2C19 activ, CYP2C9 activ, CYP2C19 inh, CYP2C9 inh)
CNS(=O)(=O)c1cc(OCC(N)=O)c(C)cc1Cl	CYP2C9 activ 2.4
CCn1c(C(=O)N2CCCC(C(=O)O)C2)cc2sccc21 (centres undefined)	none (no result: CYP2C19 activ, CYP2C9 activ, CYP2C19 inh, CYP2C9 inh)
CCOC(=O)C(C)Oc1cccc2c(=O)n(CC(=O)Nc3ccc(OCC)cc3)ccc12 (centres undefined)	none
CCN(C1CCCCC1)S(=O)(=O)c1ccc(OC)c(C)c1	CYP2C9 activ 2.1, CYP2C19 inh 75
COCCN(CCOC)S(=O)(=O)c1ccc(C(=O)Nc2nc(-c3ccncc3)cs2)cc1	CYP2C19 inh 56, CYP2C9 inh 69
